We go through 10 compounds from PubChem BioAssay (EPA / NIEHS).

Results filed as inconclusive are left out. Calls of active or inactive are those of the source. How the source made its calls, unless noted: active means hit-call score of the fitted dose curve at least 0.9, where 1 is the maximum; inconclusive means response in the unintended direction; inactive means score below 0.9.

Test [1] deals with PGR (gene 5241) (UniProt P06401). The experiment in a line: TOX21_PR_BLA_Followup_Antagonist_ratio: Tox21 HEK293 Progesterone Receptor (PR) Antagonism Beta-lactamase Follow-Up Assay, Ratio (AID 2283934). An outline of the steps:
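Read-out: blue/green beta-lactamase FRET ratio (cleaved ch2 over uncleaved ch1), fitted relative to DMSO baseline. Cells: PR-UAS-bla HEK293T, GAL4-UAS reporter, stimulated with 1 nM R5020 final; 16 hr compound exposure, 37C.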

Test [2] can be described thus: TOX21_PR_BLA_Followup_Agonist_viability: Viability Assessment in the Tox21 HEK293 Progesterone Receptor (PR) Agonism Beta-lactamase Follow-Up Assay (AID 2283935).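 Further: signal loss means lower viability so actives are cytotoxic.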 How it is done:
TOX21_PR_BLA_Followup is a secondary assay for specificity for the TOX21_PR_BLA_Agonist assay. To differentiate true PR agonists from cytotoxic substances, this follow up assay is multiplexed with a cell viability assay. The compounds were also tested for auto fluorescence that may interfere with the biological target readout resulting in potential false positives and/or negatives. To identify the compounds that stimulate PR signaling, a PR-UAS-bla GripTite cell line i.e. PR-UAS-bla HEK293T (Invitrogen, Carlsbad, CA, USA) containing a beta-lactamase reporter gene under the control of an UAS response element was used to screen Tox21 10K compound library. The cytotoxicity of the Tox21 compound library against the PR-bla cell line was tested in parallel by measuring the cell viability using CellTiter-Glo assay in the same wells. TOX21_PR_BLA_Followup_Agonist_viability is a component of the TOX21_PR_BLA_Followup_Agonist assay. This component measures cell viability using the CellTiter-Glo Luciferase-coupled ATP quantitation.TOX21_PR_BLA_Followup_Agonist_viability used a type of viability reporter where loss-of-signal activity can be used to understand changes in the cell viability. Furthermore, this assay endpoint can be referred to as a secondary readout, because this assay has produced multiple assay endpoints where this one serves a viability function. To generalize the intended target to other relatable targets, this assay endpoint is annotated to the cell cycle intended target family, where the subfamily is cytotoxicity.
Assay Protocol: PR-UAS-bla HEK293T cells were dispensed at 3,000 cells/5 uL of assay medium containing 2% charcoal stripped FBS per well into black wall/clear-bottom 1536-well plates using a Multidrop Combi (ThermoFisher Scientific, Waltham, MA) dispenser. After the assay plates were incubated at a 37C and 5% CO2 for 6 hr, 23 nL of compounds dissolved in DMSO, positive controls or DMSO only was transferred to the assay plate by a Pintool station (Kalypsys, San Diego, CA). The plates were incubated at 37C and 5% CO2 for 16 hr. Then 1 uL of LiveBLAzer B/G FRET substrate was added using a Flying Reagent Dispenser (FRD, Aurora Discovery, San Diego, CA), the plates were incubated at room temperature for 2 hours, and fluorescence intensity was measured by an Envision plate reader (PerkinElmer, Shelton, CT). For cell viability readout that measures cytotoxicity, 4 uL/well of CellTiter-Glo reagent was added into the assay plates using a FRD. After 30 min incubation at room temperature, the luminescence intensity in the plates was measured using a ViewLux (PerkinElmer) plate reader.

A short description of test [3]: TOX21_PR_BLA_Followup_Antagonist_viability: Viability Assessment in the Tox21 HEK293 Progesterone Receptor (PR) Antagonism Beta-lactamase Follow-Up Assay (AID 2283936).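 Further: cells exposed to compound with R5020 agonist for 16 h; hits lower the luminescence signal meaning cytotoxicity.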 In outline: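 PR-UAS-bla HEK293T cells in medium with 2% charcoal-stripped FBS were treated with compounds plus R5020 for 16 hr at 37C. After the beta-lactamase read, CellTiter-Glo was added to the same wells and luminescence read after 30 min at room temperature.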

Test [4] concerns the target PGR (gene 5241) (UniProt P06401). Nature of the test: TOX21_PR_LUC_Followup_Antagonist: Tox21 HEK293 Progesterone Receptor (PR) Antagonism Luciferase Follow-Up Assay (AID 2283938).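 Further: curve fitted upward as signal gain over DMSO baseline despite antagonist label.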 In outline: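 HEK293-PR-A-luc cells, 3,000/well, preincubated 5 h at 37C before compound addition in DMSO; 16 h compound exposure at 37C. ONE-Glo luciferase luminescence read after 30 min at room temperature, fitted relative to DMSO baseline.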

Test [5] in a line: TOX21_PR_LUC_Followup_Antagonist_viability: Viability Assessment in the Tox21 HEK293 Progesterone Receptor (PR) Antagonism Luciferase Follow-Up Assay (AID 2283940). An outline of the steps:
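Read-out: CellTiter-Glo ATP luminescence, loss of signal taken as reduced viability. Cells: HEK293-PR-A-luc, 3,000/well, 5 h settling, then 16 h compound exposure at 37C, 0% CO2.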

A short description of test [6]: TOX21_PR_LUC_Followup_Agonist_viability: Viability Assessment in the Tox21 HEK293 Progesterone Receptor (PR) Agonism Luciferase Follow-Up Assay (AID 2283941).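 Further: loss of signal means cytotoxicity so actives lower viability.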 An outline of the steps:
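Cytotoxicity counter-screen: ATP content by CellTiter-Glo luminescence, loss of signal = reduced viability. HEK293-PR-A-luc, 3,000 cells/well, compound exposure 16 h, 37C.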

In test [7] the target is Thyroid hormone receptor alpha (Rattus norvegicus) + Thyroid hormone receptor beta (Rattus norvegicus) (UniProt P18113+P63059). Nature of the test: TOX21_TR_LUC_GH3_Antagonist_Followup: Tox21 GH3 Thyroid Hormone Receptor Antagonism Luciferase Follow-Up Assay (AID 2283942). In outline:
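Luminescence read-out (ONE-Glo, 30 min at room temperature) in GH3 reporter cells challenged with 1.0 nM T3 final. Compounds ran at 92 uM to 5nM over 15 concentrations for 24 h; DMSO served as negative control and baseline.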

A further test addresses THRA (gene 7067) (UniProt P10827). The experiment in a line: TOX21_TRA_COA_Antagonist_Followup_ratio: Tox21 Thyroid Hormone Receptor alpha Antagonism through Coactivator Recruitment Follow-Up Assay, Ratio (AID 2283953). An outline of the steps: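 We measured antagonism of T3-type coactivator recruitment using a TR-FRET ratio (emission 520 and 495 nm) between a Tb-labelled anti-GST antibody on TRα LBD (2.5 nM) and SRC-2 peptide (200 nM). Activity was scaled between DMSO and T3 wells.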

For another test, the target named is THRB (gene 7068) (UniProt P10828). The experiment in a line: TOX21_TRB_BLA_Antagonist_Followup_ratio: Tox21 Thyroid Hormone Receptor beta Antagonism Beta-lactamase (BLA) Follow-Up Assay, Ratio (AID 2283958). In outline: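 Read-out: blue/green (460:530 nm) ratio of cleaved to uncleaved CCF4-AM after 2 h at room temperature, fitted against DMSO baseline. HEK293T UAS-bla cells carrying GAL4-human TRβ LBD were exposed 18 h, 37C/5% CO2.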

Test [8] addresses PGR (gene 5241) (UniProt P06401). The experiment in a line: TOX21_PR_LUC_Followup_Agonist: Tox21 HEK293 Progesterone Receptor (PR) Agonism Luciferase Follow-Up Assay (AID 2283937; active means hit-call score of the fitted dose curve at least 0.9, where 1 is the maximum; inactive means score below 0.9). In outline: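 Luminescence read-out (ONE-Glo, 30 min at room temperature) of PR-driven luciferase in HEK293-PR-A-luc cells after 16 h compound exposure at 37C; gain of signal fitted relative to DMSO baseline.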

THRA (gene 7067), sequence (P10827 whole entry, looked up, the tested form may be a part): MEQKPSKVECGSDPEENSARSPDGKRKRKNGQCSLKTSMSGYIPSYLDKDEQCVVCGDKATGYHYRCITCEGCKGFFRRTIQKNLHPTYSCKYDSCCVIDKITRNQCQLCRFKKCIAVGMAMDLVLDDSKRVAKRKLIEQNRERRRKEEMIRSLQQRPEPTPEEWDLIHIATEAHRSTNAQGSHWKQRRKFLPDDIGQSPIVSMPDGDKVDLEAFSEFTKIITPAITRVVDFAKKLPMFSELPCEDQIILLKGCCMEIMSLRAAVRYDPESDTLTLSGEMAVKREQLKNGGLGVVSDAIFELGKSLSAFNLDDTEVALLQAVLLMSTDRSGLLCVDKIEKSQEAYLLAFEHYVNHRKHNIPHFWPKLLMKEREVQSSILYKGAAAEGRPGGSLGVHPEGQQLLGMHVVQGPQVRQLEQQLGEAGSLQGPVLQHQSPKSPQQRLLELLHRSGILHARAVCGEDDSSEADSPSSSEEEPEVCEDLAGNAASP
THRB (gene 7068), sequence (P10828 whole entry, looked up, the tested form may be a part): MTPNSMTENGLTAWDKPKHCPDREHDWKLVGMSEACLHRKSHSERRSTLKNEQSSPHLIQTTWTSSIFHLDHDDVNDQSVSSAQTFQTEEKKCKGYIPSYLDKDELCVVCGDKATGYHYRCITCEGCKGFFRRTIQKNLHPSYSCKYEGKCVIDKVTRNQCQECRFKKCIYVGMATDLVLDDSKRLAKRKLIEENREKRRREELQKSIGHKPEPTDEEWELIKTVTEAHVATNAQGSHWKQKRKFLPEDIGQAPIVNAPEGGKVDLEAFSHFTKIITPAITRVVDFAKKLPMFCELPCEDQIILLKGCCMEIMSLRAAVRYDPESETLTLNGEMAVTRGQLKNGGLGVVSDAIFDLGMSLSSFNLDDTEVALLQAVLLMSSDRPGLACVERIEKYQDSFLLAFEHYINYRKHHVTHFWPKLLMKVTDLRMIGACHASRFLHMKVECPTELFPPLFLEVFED
PGR (gene 5241), sequence (P06401 whole entry, looked up, the tested form may be a part): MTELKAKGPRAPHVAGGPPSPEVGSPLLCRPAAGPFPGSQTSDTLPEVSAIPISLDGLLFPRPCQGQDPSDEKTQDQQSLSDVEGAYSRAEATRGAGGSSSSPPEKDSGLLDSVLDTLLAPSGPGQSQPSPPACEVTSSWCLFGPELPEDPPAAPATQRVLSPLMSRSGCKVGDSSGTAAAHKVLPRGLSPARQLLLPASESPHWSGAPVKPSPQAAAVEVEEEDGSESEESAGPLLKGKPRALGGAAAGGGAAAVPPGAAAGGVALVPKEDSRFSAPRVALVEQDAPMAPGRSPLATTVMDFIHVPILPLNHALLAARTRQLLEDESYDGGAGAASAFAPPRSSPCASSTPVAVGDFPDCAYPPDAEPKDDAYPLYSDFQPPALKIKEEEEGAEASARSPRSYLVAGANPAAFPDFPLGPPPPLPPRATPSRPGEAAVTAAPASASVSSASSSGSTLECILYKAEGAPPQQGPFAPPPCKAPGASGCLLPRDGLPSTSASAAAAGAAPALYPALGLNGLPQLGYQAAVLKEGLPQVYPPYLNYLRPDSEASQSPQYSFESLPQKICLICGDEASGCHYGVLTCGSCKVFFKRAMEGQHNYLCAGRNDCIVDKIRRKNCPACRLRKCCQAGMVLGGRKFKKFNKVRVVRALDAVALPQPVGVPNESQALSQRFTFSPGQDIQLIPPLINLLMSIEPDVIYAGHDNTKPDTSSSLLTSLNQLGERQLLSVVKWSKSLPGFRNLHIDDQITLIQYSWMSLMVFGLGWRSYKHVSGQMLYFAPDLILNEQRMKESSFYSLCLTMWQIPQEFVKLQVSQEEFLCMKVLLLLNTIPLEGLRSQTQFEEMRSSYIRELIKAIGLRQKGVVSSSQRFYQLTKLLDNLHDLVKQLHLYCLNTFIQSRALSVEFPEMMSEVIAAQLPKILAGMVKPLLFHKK

The term AC50 denotes the concentration at which the activity in the assay is half-maximal. For the compound `COc1ccc(C(c2ccc(OC)cc2)C(Cl)(Cl)Cl)cc1`, the half-maximal activity concentration (AC50) with PGR (gene 5241) [1] was 6.48 µM (active); with PGR (gene 5241) [4], 15.2 µM (active). Further, the result in [2], in test [3] and in [5] was inactive.

On to `C=CC1(C)OC(=O)N(c2cc(Cl)cc(Cl)c2)C1=O` (stereo not drawn), for which the result (in the test with PGR (gene 5241) [1]; in [2]; in [3]; with PGR (gene 5241) [4]; in [5]; in test [6]) was inactive.

In the case of `CO/C=C(/C(=O)OC)c1ccccc1Oc1cc(Oc2ccccc2C#N)ncn1`, the AC50 in test [7] was 3.91 µM (active). Further, the outcome with THRA (gene 7067) and with THRB (gene 7068) was inactive.

As for `CON(C)C(=O)Nc1ccc(Cl)c(Cl)c1`, the outcome (with PGR (gene 5241) [1]; in test [2]; in test [3]; in test [5]; in test [6]) was inactive.

Regarding `CN(C)C(=S)SSC(=S)N(C)C`, the half-maximal activity concentration (AC50) in test [7] was 24.3 µM (active). The outcome with THRA (gene 7067) and with THRB (gene 7068) was inactive.

Take `N#CC(CCc1ccc(Cl)cc1)(Cn1cncn1)c1ccccc1` (stereo not drawn): the AC50 in the test with PGR (gene 5241) [1] was 17.8 µM (active); with PGR (gene 5241) [4], 22.5 µM (active). Besides, the compound was classed as inactive (in test [2]; in test [3]; with PGR (gene 5241) [8]; in test [5]; in test [6]).

For the compound `CCCCNC(=O)n1c(NC(=O)OC)nc2ccccc21`, the result (in test [7]; with THRA (gene 7067); with THRB (gene 7068)) was inactive.

`CCOP(=S)(OCC)SCn1c(=O)oc2cc(Cl)ccc21`: the concentration at half-maximal activity (AC50) is 24.9 µM (active) with PGR (gene 5241) [1] and 32.8 µM (active) with PGR (gene 5241) [4]. Also, the compound was classed as inactive in [2], in [3] and in [5].

`CCc1nn(C)c(C(=O)NCc2ccc(C(C)(C)C)cc2)c1Cl`: the result (in test [7]; in the test with THRB (gene 7068)) was inactive.

Regarding `COC(=O)N(OC)c1ccccc1COc1ccn(-c2ccc(Cl)cc2)n1`, the half-maximal activity concentration (AC50) with PGR (gene 5241) [1] was 7.24 µM (active); with PGR (gene 5241) [4], 13.6 µM (active); in test [7] it was 1.09 µM (active); in the test with THRB (gene 7068), 4.01 µM (active). For the same compound, the call (in test [2]; in test [3]; in test [5]; in test [6]; with THRA (gene 7067)) was inactive.
